# Measured values taken from the supplement of paper PMC3656093.
# ± gives the standard deviation of the averaged measurements. The full ranking holds about 1,900 compounds; the median of “CD40L-induced NF-kB luciferase activity, plate-corrected, relative to DMSO (0) and IKK inhibitor VII (-100) controls” is about 0.032, and the lowest 2% start at about -26. Shown is part of a subset that was picked to be rich in the lowest values.
# Tested on: BL2-NFkB-Luc
# Test: CD40L-induced NF-kB luciferase activity, plate-corrected, relative to DMSO (0) and IKK inhibitor VII (-100) controls (% normalized activity); higher = more NF-kB reporter activity (less inhibition)
# Conditions: 9.4 µM; stimulus: tCD40L 64 ng/ml; 4.5 h
# Method: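 BL2 B cells with a stable NF-kB response-element luciferase reporter (BL2-NFkB-Luc), 384-well. Cells were pre-incubated with compound at 9.4 uM for 1 h at 37 C, then stimulated with 64 ng/ml trimerized CD40L for 4.5 h; luciferase was read with Steady-Glo. Signal was normalised per plate in Genedata (median DMSO neutral control = 0, median IKK inhibitor VII at 50 uM = -100) with Assay Median plate-pattern correction; duplicate plates.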
row,Compound,CD40L-induced NF-kB luciferase activity
1,C/C=C/c1ccc(OCCCCN2CC(C)CC(C)C2)c(OC)c1 (stereo not given),1.73 ± 0.88
2,COc1cccc(OC)c1C(=O)Nc1nc2ccc([N+](=O)[O-])cc2s1,3.34 ± 5.3
3,COc1cc2cc(C(=O)O)[nH]c2c(OC)c1OC,1.43 ± 0.11
4,CC(=O)C1=C(O)C(=O)N(CC(=O)O)C1c1ccccc1Cl (stereo not given),3.2 ± 3.2
5,COc1cc(C(=O)OCCn2c(=O)c3c(ncn3CCN(C)C)n(C)c2=O)cc(OC)c1OC,-3 ± 1.3
6,Nc1cnn(C2OC(CO)C(O)C2O)c(=O)n1 (stereo not given),6.46 ± 4.2
7,O=C1C=CC(=O)C(C2=C3C(=O)N(CCc4ccccc4)CC(=O)N3CCC2)=C1,-42.7 ± 2.4
8,CCOC(=O)c1cccc(C(=O)OCC)n1,-2.95 ± 2.1
9,CCOCC(=O)Nc1nc2ccccc2s1,50.7 ± 10
10,OCC1(CCOc2ccccc2)CCN(CCCn2cccn2)CC1,-3.68 ± 2.7
11,COc1ccc(-c2coc3cc(OC(=O)N4CCOCC4)ccc3c2=O)cc1,5.32 ± 1.2
12,CC1CCCC(C)N1NC(=O)c1ccc(Cl)c(S(N)(=O)=O)c1 (stereo not given),4.34 ± 1.3
13,COc1cc(CNCCc2c[nH]c3ccccc23)cc(Cl)c1OCC(N)=O,-2.87 ± 1.6
14,COc1ccc(CC(=O)Nc2cccc(C(=O)Nc3ccccc3C(=O)O)c2)cc1OC,-2.42 ± 3.4
15,O=C(O)c1ccc(C(=O)C(=O)c2ccccc2)cc1,-6.47 ± 15
16,CC(=O)OCC(=O)[C@@]1(OC(C)=O)[C@@H](C)C[C@H]2[C@@H]3C[C@H](F)C4=CC(=O)C=C[C@]4(C)[C@@]3(F)[C@@H](O)C[C@@]21C,-17.3 ± 0.28
17,O=C(Nc1ccc(Oc2c(F)c(F)c(F)c(F)c2F)cc1)OC1CCN2Cc3ccccc3N=C12 (stereo not given),-15.2 ± 2.6
18,COc1ccc(/C=C\C(=O)c2c(O)ccc3c(C)cc(=O)oc23)cc1OC,-14 ± 3.3
19,CCn1c(=N)c(C(=O)NC)cc2c(=O)n3cccc(C)c3nc21,0.825 ± 8.5
20,COc1cc2oc(-c3ccc(O)cc3)cc(=O)c2c(OC)c1O,2.41 ± 4.4
21,O=C(c1ccc(F)cc1)[C@@H]1[C@@H](C(=O)c2ccccc2)[C@@]2(C(=O)Nc3ccccc32)[C@H]2c3ccccc3C=CN12,6.58 ± 1.4
22,Cc1cc(O)c(C(C)C)cc1C1(c2cc(C(C)C)c(O)cc2C)OC(=O)c2ccccc21,-36.1 ± 2.9

row,Compound,CD40L-induced NF-kB luciferase activity
1,Cc1oc2ccc(OC(=O)c3cccs3)cc2c1C(=O)OC(C)C,6.48 ± 1
2,C[C@@H]1C[C@H]2[C@@H]3C[C@H](F)C4=CC(=O)C=C[C@]4(C)[C@@]3(F)[C@@H](O)C[C@]2(C)[C@@]1(O)C(=O)CO,-27.2 ± 0.89
3,CCN(CC)C1=C(Cl)C(=O)C(Cl)C12OCCO2 (stereo not given),-4.69 ± 4.8
4,Cc1ccc(C(=O)NC(=S)NCCCN2CCOCC2)cc1,8.31 ± 1.3
5,COc1ccc2c3c([nH]c2c1)C1(NCC3)C(=O)Nc2ccccc21 (stereo not given),5.33 ± 6.5
6,CC1(C)c2ccccc2N2CC(=O)N(CC(N)=O)C21C (stereo not given),1.75 ± 1.9
7,COc1ccc2[nH]cc(C3N4CC5(C)CN3CC(C)(C4)C5=O)c2c1 (stereo not given),2.08 ± 1.7
8,O=c1c2ccccc2nc2n1-c1ccccc1CCC2,-5.01 ± 3.7
9,COc1cc2c(cc1OC)C(c1cc3ccccc3oc1=O)=NC(C)(C)C2,-0.782 ± 0.12
10,C[C@]12CC[C@H]3[C@@H](CCC4=CC(=O)CC[C@@]43C)[C@@H]1CC[C@@H]2C(=O)CO,-4.85 ± 1.2
11,O=C(/C=C/c1ccc2c(c1)OCCCO2)c1ccc2ccccc2c1O,44.2 ± 0.67
12,O=C1OC(c2ccc(O)cc2)(c2ccc(O)cc2)c2ccccc21,0.943 ± 1.8
13,COc1cc(C(=O)NCCc2c[nH]c3ccccc23)ccc1OCc1c(C)noc1C,2.18 ± 3.7
14,CN(CCc1cnn(C)c1)Cc1nc(CC2CC2)no1,-0.906 ± 0.31
15,Nc1c(C(=O)c2ccccc2)oc2ccccc12,17.3 ± 8.5
16,CC(C(=O)O)c1ccc(N2Cc3ccccc3C2=O)cc1 (stereo not given),-43.6 ± 2.8
17,CC(C(=O)O)c1ccc(-c2ccccc2)c(F)c1 (stereo not given),2.04 ± 0.53
18,O=C(CCCN1C(=O)/C(=C\c2cccc(Br)c2)SC1=S)Nc1cccnc1,-2.47 ± 4.1
19,CCCCCCCC(=O)OCC(=O)[C@@]1(O)CC[C@H]2[C@@H]3CCC4=CC(=O)CC[C@]4(C)[C@H]3[C@@H](O)C[C@@]21C,-24.2 ± 1.8
20,Cc1ccccc1-c1coc2cc(O)ccc2c1=O,4.65 ± 2.2
21,Fc1ccc(-c2cc(-c3ccccc3)nc(-n3cccn3)n2)cc1,-4.51 ± 1.4
22,O=C(CC1(O)C(=O)Nc2ccccc21)c1ccccc1O (stereo not given),1.73 ± 4.3

row,Compound,CD40L-induced NF-kB luciferase activity
1,O=C(/C=C/c1ccco1)N1CCN(c2ccccc2)CC1,6.71 ± 0.18
2,Nc1ccn([C@@H]2O[C@H](CO)[C@@H](O)[C@@H]2O)c(=O)n1,-30.5 ± 2.4
3,O=S(=O)(NCCCCCNS(=O)(=O)c1ccccc1)c1ccccc1,-7.09 ± 9.8
4,C[C@H]1C[C@H]2[C@@H]3CCC4=CC(=O)C=C[C@]4(C)[C@@]3(Cl)[C@@H](O)C[C@]2(C)[C@@]1(O)C(=O)CO,-25.6 ± 2.2
5,C(=C\c1ccc2ccccc2n1)/c1ccccc1,-56 ± 3.4
6,c1ccc(Cn2nnc3cnccc32)cc1,3.11 ± 1.1
7,c1ccc(Nc2ccccn2)nc1,6.17 ± 1.9
8,COc1ccc2oc(C)c(C(N)=O)c2c1,5.21 ± 2.3
9,COc1ccc(NC(=O)Nc2ccc(C(C)C)cc2)cc1,13.4 ± 0.33
10,COC(=O)CSc1nc2ccc(N)cc2s1,0.507 ± 4.2
11,O=C1CCCC(=O)C1=Cc1c[nH]c2ccccc12,-7.53 ± 0.79
12,O=C(Nc1c(C(=O)O)[nH]c2ccccc12)NC1CCCCC1,-0.728 ± 0.3
13,O=C(CC1SC(=O)NC1=O)Nc1ccc(Cl)cc1 (stereo not given),2.93 ± 5.1
14,Cc1ccc(OCc2nc(-c3cccnc3)no2)cc1C,34.5 ± 7.5
15,COCC(C)NC(=O)c1ccc(CN2CCc3ccccc3C2)cc1 (stereo not given),7.18 ± 5
16,CC(/C=C1\SC(=O)N(CCCC(=O)O)C1=O)=C\c1ccccc1,-84.08 ± 0.44
17,COc1cc(C=NCC2OCCc3ccccc32)cc(OC)c1 (stereo not given),-1.7 ± 1.9
18,COC(=O)CCC(=O)CN,-0.0616 ± 1.1
19,CCOc1ccc(C(NC(C)=O)c2ccc(OC)c(OC)c2)cc1 (stereo not given),4.36 ± 0.088
20,O=C(Nc1ccc(C(=O)NC2CCCCC2)cc1)c1cccnc1,0.625 ± 0.58
21,CC12CCC(C(=O)N3CCc4ccccc43)(CC1=O)C2(C)C (stereo not given),-7.25 ± 2.2
22,O=C1[C@@H]2[C@H](Cc3ccc(O)cc3)N[C@]3(C(=O)Nc4ccccc43)[C@@H]2C(=O)N1c1ccc(F)cc1,-2.13 ± 3.5

row,Compound,CD40L-induced NF-kB luciferase activity
1,COCCn1c(/C=C/c2ccccc2)nc2ccccc21,38.4 ± 2.4
2,CCCC(=O)O[C@]1(C(=O)CCl)[C@@H](C)C[C@H]2[C@@H]3CCC4=CC(=O)C=C[C@]4(C)[C@@]3(F)C(=O)C[C@@]21C,-27.9 ± 3.7
3,Cc1ccccc1NC(=O)c1c(C)cc(=O)oc1C,-17.1 ± 22
4,CCOc1ccc2[nH]c3c(=O)n(CCc4ccc(OC)cc4)cnc3c2c1,-2.8 ± 3.9
5,Cc1ccc(S(=O)(=O)NC(C(=O)Oc2cc3oc(=O)cc(C)c3cc2Cl)C(C)C)cc1 (stereo not given),-3.08 ± 0.98
6,COC(=O)c1[nH]c2ccc(C)cc2c1NC(=O)CN1CCc2cc(OC)c(OC)cc2C1,-5.22 ± 6.4
7,Cc1ccc2c(c1)C(O)(c1c(C)[nH]c3ccccc13)C(=O)N2 (stereo not given),3.92 ± 8.9
8,COc1ccc2[nH]c(=O)c(CN(C(=O)c3ccco3)C(C)C)cc2c1,0.241 ± 0.71
9,CC(=O)[C@@]1(O)CC[C@H]2[C@@H]3C[C@H](C)C4=CC(=O)CC[C@]4(C)[C@H]3CC[C@@]21C,-15.7 ± 2.4
10,CCn1c(/C=C/c2ccccc2)nc2ccccc2c1=O,4.25 ± 3.8
11,C=CCN1C(=O)c2oc3ccccc3c(=O)c2C1c1ccc(O)c(OC)c1 (stereo not given),-0.791 ± 0.32
12,COc1ccc(C2C3=C(OC(C)=O)c4ccccc4C3=Nc3c2c(=O)n(C)c(=O)n3C)cc1 (stereo not given),6.21 ± 0.2
13,COc1cc2c(cc1OC)C1(CCCCC1)CN(C)C2,-4.22 ± 0.72
14,Cc1cccc(Nc2ncccc2C(=O)O)c1C,-3.873 ± 0.016
15,O=c1cnn([C@@H]2O[C@H](CO)[C@@H](O)[C@H]2O)c(=O)[nH]1,10.5 ± 4.8
16,O=C(/C=C/c1ccc(F)cc1)N1CC[C@@]2(O)CCCC[C@H]2C1,-1.13 ± 0.88
17,O=C(O)[C@@H](O)c1ccccc1,-1.47 ± 0.027
18,CC(=O)O[C@H]1CSC[C@H]1NC(=O)c1ccccc1,2.65 ± 7.7
19,CCCCC(=O)O[C@]1(C(=O)CO)CC[C@H]2[C@@H]3CCC4=CC(=O)CC[C@]4(C)[C@H]3[C@@H](O)C[C@@]21C,-43.1 ± 20
